Test results from PubChem BioAssay (NCI).
Compounds without any hit were thinned out: in the full panel of roughly 83,000, 20% have a hit.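 Results are percent growth after 48 hours of single-concentration exposure. 100 means growth as in untreated cells, lower positive values show inhibition; negative values down to -100 show cell death.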 Active and inactive are the calls of the source. How the source made its calls: active means growth percent below 10; inactive means the rest.

system: CCRF-CEM leukemia; test: NCI-60 one-dose screen, 48 h (100 = growth as untreated, 0 = no growth, -100 = all killed); conditions: 10 µM unless noted

SMILES	growth
COc1ccc(C2CC(c3ccc(Nc4ccnc5cc(Cl)ccc45)cc3)=NN2c2ccccc2)cc1 (centres undefined)	69.8% (inactive)
CCCCc1n(Cc2ccc3ccccc3n2)cc[n+]1Cc1ccc2ccccc2n1	23.3% (inactive)
O=C(/C=C/c1cn(-c2ccccc2)nc1-c1cccc(Nc2ccnc3cc(Cl)ccc23)c1)c1ccc2c(c1)OCO2	17.2% (inactive)
NC(=O)c1noc(C(=O)c2ccccc2)c1N	98.8% (inactive)
COc1ccc(/C=C(/C(=O)N2CCN(c3ccccc3)CC2)c2cc(OC)c(OC)c(OC)c2)cc1O	8.16% (active)
Fc1ccc(-c2ccnc3nc(-c4ccncc4)nn23)cc1	110% (inactive)
O=C1CC2(O)CSc3nc(=O)cc(n32)N1 (centres undefined)	101% (inactive)
CCOC(=O)C1=C(C)NC(SCc2nnc(-c3ccc(Cl)cc3)o2)=NC1c1ccc(Br)cc1 (centres undefined)	43.4% (inactive)
Nc1ncnc2c1N=C(c1ccc(F)cc1)CC(c1sc(Cl)nc1Cl)N2 (centres undefined)	29.1% (inactive)
O=C1/C(=C\c2cccn2Cc2ccc(Cl)cc2)c2ccccc2N1c1c(Cl)cccc1Cl	82.4% (inactive)
CCOC(CN1CCN(CC(C)C(=O)c2ccccc2)CC1)c1ccccc1 (centres undefined)	84.7% (inactive)
COc1ccc(/C(=C\c2cc(OC)c(OC)c(OC)c2)C(=O)N2CCNCC2)cc1	96.1% (inactive)
COc1ccc2[nH]c(C(=O)OCc3ccc4cccc(O)c4n3)cc2c1	4.41% (active)
O=C(CCc1nc2sc3c(c2c(=O)[nH]1)CCC3)NCc1cn(-c2ccccc2)nc1-c1ccccc1	61% (inactive)
